Reference: the supplement of paper PMC13380429

Assays:
[1] = tested on: Vero E6 infected with SARS-CoV-2; test: morphology score (similarity to uninfected cells); higher = more like uninfected cells; details: 24 h
[2] = tested on: Vero E6 infected with SARS-CoV-2; test: SARS-CoV-2 infection rate relative to infected DMSO; higher = more infection, active = 60 or less; details: 24 h

Row | Structure (SMILES) | morphology score [1] | SARS-CoV-2 infection rate [2]
1 | CC(C)COC(=O)c1ccc(N)cc1 [isobutamben] (10 µM) | 0.0167 | 106% (inactive)
2 | Cn1cc(-c2ccc3ncc(Cc4ccc5ncccc5c4)n3n2)cn1 (10 µM) | 0.442 | 83% (inactive)
3 | CCN1C(=O)NC(c2ccccc2)C1=O (centres undefined) [ethotoin] (10 µM) | 0.221 | 97% (inactive)
4 | Cc1ccnc2c1CCCC2C(N)=S (centres undefined) [isotiquimide] (10 µM) | 0.0559 | 113% (inactive)
5 | CC(C)[C@@H](C)/C=C/[C@@H](C)[C@H]1CC[C@H]2/C(=C/C=C3\C[C@@H](O)CC[C@@H]3C)CCC[C@]12C [dihydrotachysterol] (10 µM) | 0.121 | 106% (inactive)
6 | CC(C)CC(NC(=O)OCC1c2ccccc2-c2ccccc21)C(=O)O (stereo in doubt) (10 µM) | 0.145 | 96% (inactive)
7 | Nc1nc(N)c2nc(-c3cccc(O)c3)cnc2n1 (10 µM) | 0.242 | 101% (inactive)
8 | Cc1ccc2c(c1)c1c(n2CCc2ccc(C)nc2)CCN(C)C1 [latrepirdine] (10 µM) | 0.241 | 96.5% (inactive)
9 | COc1cc(Nc2ncc3c(n2)-c2ccc(Cl)cc2C(c2c(F)cccc2OC)=NC3)ccc1C(=O)O [alisertib] (0.833333 µM) | 0.272 | 112% (inactive)
10 | CN(C)CCC(c1ccccc1)c1ccccn1 (centres undefined) [pheniramine] (10 µM) | -0.131 | 110% (inactive)
11 | O=C(O)CCCc1c[nH]c2ccccc12 [3-indolebutyric-acid] (10 µM) | 0.123 | 114% (inactive)
12 | CCCC1(CCC)CCC2(CCN(CCCN(CC)CC)C2)CC1 [atiprimod] (0.833333 µM) | 0.283 | 82.5% (inactive)
13 | CCCCC(CC)CNC(=N)NC(=N)NCCCCCCNC(=N)NC(=N)NCC(CC)CCCC (centres undefined) [alexidine] (0.833333 µM) | -0.0694 | 104% (inactive)
14 | CN(C)CCN1C(=O)c2cccc3cc(N)cc(c23)C1=O [amonafide] (0.833333 µM) | 0.15 | 102% (inactive)
15 | CCOCc1nc2c(N)nc3ccccc3c2n1CC(C)(C)O [resiquimod] (10 µM) | 0.0727 | 113% (inactive)
16 | Cc1cccc(C)c1OCC(C)N (centres undefined) [mexiletine] (10 µM) | -0.0725 | 112% (inactive)

Row | Structure (SMILES) | morphology score [1] | SARS-CoV-2 infection rate [2]
17 | Nc1ccc([As](=O)(O)O)cc1 [arsanilic-acid] (10 µM) | -0.00345 | 103% (inactive)
18 | CC(C)[C@@H](C)/C=C/[C@@H](C)[C@H]1CC[C@H]2C3=CC=C4C[C@@H](O)CC[C@]4(C)[C@H]3CC[C@]12C [ergosterol] (10 µM) | 0.0665 | 104% (inactive)
19 | Clc1cccc(Cl)c1CSc1nnc(-c2cnccn2)s1 [yoda-1] (10 µM) | 0.286 | 89% (inactive)
20 | CCN(CC)CCOC(=O)C(c1ccccc1)c1ccccc1 [adiphenine] (10 µM) | -0.106 | 110% (inactive)
21 | O=C1CN(/N=C/c2ccc([N+](=O)[O-])o2)C(=O)N1 [nitrofurantoin] (10 µM) | 0.168 | 112% (inactive)
22 | C1N2CN3CN1CN(C2)C3 [methenamine] (10 µM) | 0.11 | 100% (inactive)
23 | COc1ccc2[nH]c3c(-c4cccc5ccccc45)nccc3c2c1 (10 µM) | -0.0282 | 111% (inactive)
24 | O=C(O)CCNc1cc(N2CCc3ccccc3CC2)nc(-c2cccnc2)n1 (10 µM) | 0.165 | 108% (inactive)
25 | COc1ccc(-c2coc3cc(O)cc(O)c3c2=O)cc1 [4-methylgenistein] (10 µM) | 0.139 | 103% (inactive)
26 | NC(=O)c1[nH]cnc1O (10 µM) | -0.0334 | 107% (inactive)
27 | CCCOCCn1c(=O)c(N2CCN(CCO)CC2)nc2cnc(-c3ccc(OC)nc3)cc21 (10 µM) | -0.0795 | 116% (inactive)
28 | COc1ccc(OC)c([C@@H](O)CNC(=O)CN)c1 [midodrine] (10 µM) | -0.0583 | 108% (inactive)
29 | CCCCN1CCC(CNC(=O)c2c3n(c4ccccc24)CCCO3)CC1 [piboserod] (10 µM) | 0.132 | 92.5% (inactive)
30 | [O-][n+]1cccc(CO)c1 [mepiroxol] (10 µM) | -0.0187 | 109% (inactive)
31 | O=C(O)CCc1c(C(=O)O)[nH]c2cc(Cl)cc(Cl)c12 (10 µM) | -0.0263 | 104% (inactive)
32 | CCNC1(C(N)=O)CCN(c2ncnc3c2nc(-c2ccccc2Cl)n3-c2ccc(Cl)cc2)CC1 (10 µM) | -0.024 | 108% (inactive)
